The nature of test [1]: TOX21_p53_BLA_p2_viability: Viability Assessment in the Tox21 HCT-116 p53 Agonism Beta-lactamase Assay, Phase 2 (AID 2283591).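 Note: compound exposure lasted 16 h at 37 °C; actives lower the ATP signal meaning cytotoxicity.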 The gist of the method: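 HCT116 p53-bla cells, 4000/well, dosed after 5 h plating (217-fold dilution of DMSO stocks) and incubated 16 h at 37C. Viability taken as cellular ATP by CellTiter-Glo luminescence after 30 min RT; signal loss marks cytotoxicity.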

The target of test [2] is Cellular tumor antigen p53 (Homo sapiens) (UniProt P04637). Put plainly: TOX21_p53_BLA_p2_ratio: Tox21 HCT-116 p53 Agonism Beta-lactamase Assay, Ratio, Phase 2 (AID 2283592). The gist of the method:
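Cleaved-to-uncleaved substrate ratio (460 vs 530 nm) measured in HCT116 cells with an inducible beta-lactamase reporter linked to p53 activity. Compounds incubated 16 h at 37C before 2 h room-temperature CCF4-AM loading.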

Test [3] is described as follows: TOX21_p53_BLA_p3_viability: Viability Assessment in the Tox21 HCT-116 p53 Agonism Beta-lactamase Assay, Phase 3 (AID 2283593).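 Note: cells exposed to compound for 16 h before reading.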 An outline of the steps: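 HCT116 cells, 4000/well, dosed 5 h after plating by pin transfer (217-fold dilution from DMSO stock) and incubated 16 h at 37C, 5% CO2. Viability read as ATP luminescence with CellTiter-Glo after 30 min at room temperature.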

Test [4] has as its target Cellular tumor antigen p53 (Homo sapiens) (UniProt P04637). Put plainly: TOX21_p53_BLA_p3_ratio: Tox21 HCT-116 p53 Agonism Beta-lactamase Assay, Ratio, Phase 3 (AID 2283596). The gist of the method:
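Cells were seeded at 4000/well, rested 5 h at 37C, then dosed with DMSO compound solutions (217-fold dilution) for 16 h. CCF4-AM substrate was loaded for 2 h at room temperature, and the 460/530 nm emission ratio was fitted for gain of signal versus DMSO.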

Test [5] shares this target. Put plainly: TOX21_p53_BLA_p5_ratio: Tox21 HCT-116 p53 Agonism Beta-lactamase Assay, Ratio, Phase 5 (AID 2283599). The gist of the method: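 HCT-116 p53-bla cells (4000/well) plated 5 h, dosed with compound (217-fold DMSO dilution) for 16 h at 37 C; CCF4-AM substrate 2 h at room temperature. Activity is the 460/530 nm emission ratio (405 nm excitation), fitted in gain-of-signal direction versus DMSO.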

For test [6] the target is unchanged. Nature of the test: TOX21_p53_BLA_p4_ratio: Tox21 HCT-116 p53 Agonism Beta-lactamase Assay, Ratio, Phase 4 (AID 2283601). The gist of the method: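 HCT-116 p53 beta-lactamase reporter cells (4000/well) preincubated 5 h, then compound (217-fold dilution of DMSO stock) for 16 h at 37C. CCF4-AM substrate added 2 h at room temperature; 460/530 nm emission ratio fitted upward versus DMSO.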

Test [7] is described as follows: TOX21_p53_BLA_p5_viability: Viability Assessment in the Tox21 HCT-116 p53 Agonism Beta-lactamase Assay, Phase 5 (AID 2283600). An outline of the steps:
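Viability is taken from cellular ATP content, measured by luciferase luminescence in the same wells after the beta-lactamase ratio read. Cells are seeded at 4000 per well and exposed to DMSO-dissolved compounds, diluted 217-fold, for 16 h.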

The AC50 is the concentration at which the activity in the assay is half-maximal.

Structures are written as SMILES. Results filed as inconclusive are left out. Calls of active or inactive are those of the source. Rule for the calls: active = hit-call score of the fitted dose curve at least 0.9, where 1 is the maximum; inconclusive = response in the unintended direction; inactive = score below 0.9.

Sequence of Cellular tumor antigen p53 (Homo sapiens) (P04637 whole entry, looked up): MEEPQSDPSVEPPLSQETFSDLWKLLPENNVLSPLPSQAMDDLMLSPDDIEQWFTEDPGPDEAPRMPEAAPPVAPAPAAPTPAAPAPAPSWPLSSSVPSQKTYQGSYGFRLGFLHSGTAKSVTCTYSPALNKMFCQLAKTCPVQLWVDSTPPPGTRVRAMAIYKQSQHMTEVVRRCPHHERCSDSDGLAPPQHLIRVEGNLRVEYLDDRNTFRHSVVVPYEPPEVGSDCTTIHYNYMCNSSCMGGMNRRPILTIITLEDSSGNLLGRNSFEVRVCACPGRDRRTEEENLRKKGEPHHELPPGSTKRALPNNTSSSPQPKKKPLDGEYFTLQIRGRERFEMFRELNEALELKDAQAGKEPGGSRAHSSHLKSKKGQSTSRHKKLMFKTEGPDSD

In the case of `C=CCC1(C(C)CCC)C(=O)N=C(S)NC1=O` (stereo unspecified), the outcome in test [1], in test [2], in test [3], in test [4], in test [5] and in test [6] was inactive.
Regarding `O=C(Nc1ccccc1)N(Cc1ccc(Cl)cc1)C1CCCC1`, the compound was called inactive in test [1], in test [2], in test [3], in test [4], in test [5] and in test [7].
For the compound `CC(C)CCON=O`, the call in test [1], in test [2], in test [3], in test [4], in test [5] and in test [7] was inactive. The outcome in test [6] was inactive.
As to `C(CCOCC1CO1)COCC1CO1` (stereo unspecified), the result in test [1], in test [2], in test [3], in test [5], in test [7] and in test [6] was inactive. Further, the AC50 in test [4] is 65.2 µM (active).
As to `C=CC1CC=CCC1` (stereo unspecified), the result in test [1], in test [2], in test [3], in test [4] and in test [5] was inactive.
Take `COC(=O)[C@@H](N)CCCN/C(N)=N/[N+](=O)[O-]`: the outcome in test [1], in test [2], in test [3], in test [4], in test [5] and in test [6] was inactive.
Regarding `C1CCC2CCCCC2C1` (stereo unspecified), the call in test [1], in test [2], in test [3], in test [4], in test [5] and in test [6] was inactive.
Regarding `Oc1cccc(Cl)c1`, the compound was classed as inactive in test [1], in test [2], in test [3], in test [4], in test [5] and in test [7]. Besides, in test [6], the result was inactive.
As to `CCCCCCCCCCCCCC[P+](CCCCCC)(CCCCCC)CCCCCC` (tested in a mixture with another compound), the half-maximal activity concentration (AC50) in test [1] was 11.7 µM (active); in test [2] it was 21.4 µM (active); in test [3] it was 24.1 µM (active); in test [4], 33.5 µM (active); in test [5] it was 46.8 µM (active); in test [7] it was 15.2 µM (active). In test [6], the outcome was inactive.
For `CC(C)(O)C(Cl)(Cl)Cl`, the compound was classed as inactive in test [1], in test [2], in test [3], in test [4] and in test [7].
Turning to `O=C(NC(=O)c1ccccc1Cl)Nc1ccc(OC(F)(F)F)cc1`, the call in test [1], in test [2], in test [3], in test [4], in test [5] and in test [7] was inactive. In addition, in test [6], the result was inactive.
With `CCBr`, the result in test [1], in test [2], in test [3], in test [4], in test [7] and in test [6] was inactive.
`C=CCc1cc(OC)c2c(c1)OCO2`: the outcome in test [1], in test [2], in test [3], in test [4], in test [5] and in test [6] was inactive.

Values taken from PubChem BioAssay (EPA / NIEHS).
